Test results reported in PubChem BioAssay (EPA / NIEHS).
The source made the active and inactive calls. How the source made its calls: active means hit-call score of the fitted dose curve at least 0.9, where 1 is the maximum; inactive means score below 0.9.

Assay: APR_HepG2_MitoticArrest_72hr: Apredica 72-hour HepG2 Assay for Mitotic Arrest (AID 2282918)
Conditions: high-content imaging, actives raise or lower the signal
Experimental: APR_HepG2_72hr is a cell-based, multiplexed-readout assay that uses HepG2, a human liver cell line, with measurements taken at 72 hours after chemical dosing in a 384-well plate.APR_HepG2_MitoticArrest_72hr is one of 10 assay component(s) measured or calculated from the APR_HepG2_72hr assay. It is designed to make measurements of cell phenotype, a form of morphology reporter, as detected with fluorescence intensity signals by HCS Fluorescent Imaging technology.Data from the assay component APR_HepG2_MitoticArrest_72hr was analyzed into 1 assay endpoint. This assay endpoint, APR_HepG2_MitoticArrest_72hr, was analyzed with bidirectional fitting relative to DMSO as the negative control and baseline of activity. Using a type of morphology reporter, measures of protein for gain or loss-of-signal activity can be used to understand the signaling at the pathway-level as they relate to the gene . Furthermore, this assay endpoint can be referred to as a primary readout, because this assay has produced multiple assay endpoints where this one serves a signaling function. To generalize the intended target to other relatable targets, this assay endpoint is annotated to the cell cycle intended target family, where the subfamily is arrest.
Cells were treated with dimethyl sulfoxide (DMSO) as a solvent control at a final concentration of 0.5% v/v or with compounds in DMSO with a resulting final DMSO concentration of 0.5% v/v. Compound treatment was done at concentrations of 0.39, 0.78, 1.56, 3.12, 6.24, 12.5, 25, 50, 100, and 200 uM in duplicate on each plate. Cells were treated with compounds for 1, 24, or 72 hr. Carbonyl […] m-chloro-phenylhydrazone (CCCP) and taxol were used as positive controls for mitochondrial function and cytoskeletal stability, respectively; DMSO served as the negative control for this experiment. Cells were fixed by the direct addition of 50 uL formaldehyde in Hank's Balanced Salt Solution (HBSS) to a final concentration of 3.7%. After incubation in the fixation medium for 30 min at room temperature (293-298 K), cells were rinsed twice with HBSS and treated with cell permeabilization buffer (16 uL of 0.5% Triton X-100) for 10 min at room temperature (293-298 K) before labeling. For mitochondrial membrane potential and mitochondrial measurements, pre-fixed cells were incubated with 50 uL of MitoTracker Red CMXRos (Invitrogen) at a concentration of 250 nM for 30 min before fixation. In the remaining cases, post-fixed cells were labeled by incubation with a multiplexed mixture of primary antibodies in HBSS for 60 min at room temperature (293-298 K) to detect immunoreactivity of c-Jun (1:500), phospho-histone H3 (1:100), phospho-histone H2A.x (1:200), p53 (1:400), alpha-tubulin (1:200) and Hoechst 33342 (2 ug/mL). Cells were labeled for multiplexed imaging on two separate plates: a) Hoechst 33342, MitoTracker Red, phospho-histone H3, and alpha-tubulin, and b) Hoechst 33342, phospho-histone H2A.x, and c-Jun. A final rinse with HBSS (50 uL) was performed before analysis. The primary and secondary antibodies for the proteins were phospho-histone H3 (rabbit anti-phospho-histone H3 and FITC-donkey anti-rabbit IgG), phospho-histone H2A.x (mouse anti-phospho-histone H2A.x and FITC-donkey anti-mouse IgG), c-Jun (rabbit anti-phospho-c-Jun and Cy3-donkey anti-rabbit IgG), p53 (sheep anti-p53 and Cy5-donkey anti-sheep IgG), alpha-tubulin (mouse anti-alpha-tubulin and Cy5-donkey anti-mouse IgG). These antibodies are available as the CellCiphr HepG2 assay kit (Millipore).Digital images of each well were captured using a Cellomics ArrayScan VTI (Thermo Scientific Cellomics) (0.8 NA objective, 0.63x optical coupler, and XF-93 filter set) at 20x magnification. The images were acquired using the autofocus feature of the ArrayScan instrument, which entails the following steps. First, the camera focuses on channel 1 (Hoechst 33342), where nuclei are identified. Second, a Z offset of 1 um is used for capturing mitochondria (MitoTracker Red). […]

Row | Compound | outcome | AC50
1 | c1ccc(N=Nc2ccccc2)cc1 | inactive | –
2 | COC(=O)Nc1nc2ccccc2[nH]1 | inactive | –
3 | Cc1ccc(N)c(N)c1 | inactive | –
4 | N#CC(Br)(Br)C(N)=O | inactive | –
5 | O=Cc1ccco1 | inactive | –
6 | CCCCCCCCCCCCCN1CC(C)OC(C)C1 (stereo not given) | inactive | –
7 | Nc1ccc(Cc2ccc(N)cc2)cc1 | inactive | –
8 | CCC[CH2][Sn]([Cl])([CH2]CCC)[CH2]CCC | – | 0.0382 µM (active)
9 | CN(C)c1ccc(C(=O)c2ccc(N(C)C)cc2)cc1 | – | 16.5 µM (active)
10 | c1ccc2c(c1)-c1cccc3cccc-2c13 | – | 87.1 µM (active)
11 | ClC1=C(Cl)[C@]2(Cl)[C@H]3[C@H]([C@@H]4C=C[C@H]3C4)[C@@]1(Cl)C2(Cl)Cl | – | 32.9 µM (active)
12 | Clc1ccc(C(c2ccc(Cl)cc2)C(Cl)Cl)cc1 | – | 68.3 µM (active)
13 | N#CC(Br)Br | – | 73.6 µM (active)
14 | OCCOCCO | inactive | –
15 | Nc1ccc(Cl)cc1N | – | 2.4 µM (active)
16 | CC(C)COC(=O)c1ccccc1C(=O)OCC(C)C | – | 67 µM (active)
17 | CCCCC(CC)COC(=O)c1ccc(C(=O)OCC(CC)CCCC)c(C(=O)OCC(CC)CCCC)c1 (stereo not given) | inactive | –
18 | CCCCCOC(=O)c1ccccc1C(=O)OCCCCC | inactive | –
19 | CN(C)[C@@H]1C(=O)C(C(N)=O)=C(O)[C@@]2(O)C(=O)C3=C(O)c4c(O)cccc4[C@@](C)(O)[C@H]3C[C@@H]12 | inactive | –
20 | OCCCBr | inactive | –

Row | Compound | outcome | AC50
21 | Cc1cc(N=Nc2ccccc2C)ccc1N | inactive | –
22 | O=[N+]([O-])C(Br)(CO)CO | inactive | –
23 | CC(C)N(Cc1ccccc1)C(=O)C(C)(C)C | inactive | –
24 | CCN(CC)N=O | inactive | –
25 | Cc1cccc(N)c1N | – | 19.8 µM (active)
26 | Clc1ccccc1Cl | inactive | –
27 | CC(C)(C)OOC(C)(C)CCC(C)(C)OOC(C)(C)C | – | 54.8 µM (active)
28 | O=C(N[C@H](c1ccccc1)[C@@H]1CN2CCC1CC2)c1c(Cl)ccc(C(F)(F)F)c1Cl | – | 24 µM (active)
29 | C[C@]12C=CC3=C4CCC(=O)C=C4CC[C@H]3[C@@H]1CC[C@@H]2O | – | 20.8 µM (active)
30 | Brc1ccc(Oc2ccccc2)cc1 | – | 100 µM (active)
31 | Nc1cc(Cl)cc(C(=O)O)c1Cl | inactive | –
32 | CCN(CC)CCO | inactive | –
33 | O=[N+]([O-])c1ccc(Oc2ccc(Cl)cc2Cl)cc1 | – | 71 µM (active)
34 | O=C(Nc1ccccc1)c1ccccc1I | inactive | –
35 | O=C(Oc1ccc(Br)cc1)N1CCN2CCC1CC2 | – | 106 µM (active)
36 | Clc1ccc(C(c2ccc(Cl)cc2)C(Cl)(Cl)Cl)cc1 | – | 42.6 µM (active)
37 | Cc1ccc([N+](=O)[O-])cc1 | inactive | –
38 | c1ccc(NNc2ccccc2)cc1 | – | 100 µM (active)
39 | CC(O)CCO (stereo not given) | inactive | –
40 | CCNS(=O)(=O)C(F)(F)C(F)(F)C(F)(F)C(F)(F)C(F)(F)C(F)(F)C(F)(F)C(F)(F)F | – | 72.5 µM (active)
